Holding throughout (set-up): scale not given: direction of the effect not stated beside the values
The target in test [1] is Protein translocase subunit SecA (Escherichia coli (strain K12)) (UniProt P10408). As to the kind of experiment: Assay to Identify E. coli SecA ATPase Inhibitors. The conditions noted are these: 30 µM. The class given is functional.
Test [2] has as its target T1, Ubiquitin-activating enzyme e1, putative (Leishmania donovani (strain BPK282A1)) (UniProt E9BSI1).
T1 sequence (whole entry): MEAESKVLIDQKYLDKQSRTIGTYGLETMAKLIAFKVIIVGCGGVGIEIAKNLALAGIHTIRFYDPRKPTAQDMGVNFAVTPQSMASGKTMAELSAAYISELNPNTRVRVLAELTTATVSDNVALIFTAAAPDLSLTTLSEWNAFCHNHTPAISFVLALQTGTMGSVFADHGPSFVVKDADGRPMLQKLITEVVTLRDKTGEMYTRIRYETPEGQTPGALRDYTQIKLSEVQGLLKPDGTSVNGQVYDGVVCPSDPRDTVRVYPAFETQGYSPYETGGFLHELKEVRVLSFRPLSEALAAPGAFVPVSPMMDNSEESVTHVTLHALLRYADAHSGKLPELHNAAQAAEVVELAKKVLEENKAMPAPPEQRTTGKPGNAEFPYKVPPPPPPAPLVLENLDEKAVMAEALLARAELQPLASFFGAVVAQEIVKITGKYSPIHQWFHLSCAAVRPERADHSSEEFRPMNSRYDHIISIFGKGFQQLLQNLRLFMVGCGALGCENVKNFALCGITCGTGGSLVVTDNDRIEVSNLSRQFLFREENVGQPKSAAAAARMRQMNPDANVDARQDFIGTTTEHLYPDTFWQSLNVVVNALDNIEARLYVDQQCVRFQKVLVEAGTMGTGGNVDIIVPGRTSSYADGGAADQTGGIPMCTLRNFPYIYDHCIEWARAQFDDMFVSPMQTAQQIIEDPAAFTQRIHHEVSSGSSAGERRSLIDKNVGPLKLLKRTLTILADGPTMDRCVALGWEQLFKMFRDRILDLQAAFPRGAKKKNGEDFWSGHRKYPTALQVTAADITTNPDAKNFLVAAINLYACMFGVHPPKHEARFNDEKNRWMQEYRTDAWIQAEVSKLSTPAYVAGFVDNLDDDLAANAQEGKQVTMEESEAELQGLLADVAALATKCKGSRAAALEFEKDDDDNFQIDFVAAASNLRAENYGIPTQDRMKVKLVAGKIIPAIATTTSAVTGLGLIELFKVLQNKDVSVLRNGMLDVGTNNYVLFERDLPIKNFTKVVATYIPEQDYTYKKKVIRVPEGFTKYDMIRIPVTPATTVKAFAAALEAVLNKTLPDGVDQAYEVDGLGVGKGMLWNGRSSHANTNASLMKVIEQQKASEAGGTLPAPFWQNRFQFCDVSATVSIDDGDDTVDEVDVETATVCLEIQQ
As to the kind of experiment: Leishmania donovani Ubiquitin Activating Enzyme (LdE1). The class given is functional. The conditions noted are these: 30 µM.

Test [3] concerns the target AMP-activated protein kinase, AMPK (Homo sapiens) (UniProt P54646+O43741+P54619+Q9UGJ0+Q9Y478+Q13131+Q9UGI9). As to the kind of experiment: AMP-dependent Kinase enzyme assay. An in vitro enzyme assay that detects ADP turnover that is directly proportional to AMPK activity. This uses naive AMPK that is activated during the assay with MK-8722. The class given is functional. Particulars: 30 µM.

Test [4] has as its target Sialic acid-binding Ig-like lectin 9 (Homo sapiens) (UniProt Q9Y336). Description: Hs-Siglec9 ALPHAscreen SOP 20170721. Particulars: 10 µM. Background: Alpha assays give light when donor and acceptor beads are brought close together.
For test [5], the system named is Trypanosoma cruzi. Description: Trypanosoma cruzi phosphomannomutase and mannose-1-phosphate guanylyltransferase assay. The class given is functional. The conditions noted are these: 10 µM.
For test [6], the target named is T2, Arginase-2, mitochondrial (Homo sapiens) (UniProt P78540).
T2 sequence (whole entry): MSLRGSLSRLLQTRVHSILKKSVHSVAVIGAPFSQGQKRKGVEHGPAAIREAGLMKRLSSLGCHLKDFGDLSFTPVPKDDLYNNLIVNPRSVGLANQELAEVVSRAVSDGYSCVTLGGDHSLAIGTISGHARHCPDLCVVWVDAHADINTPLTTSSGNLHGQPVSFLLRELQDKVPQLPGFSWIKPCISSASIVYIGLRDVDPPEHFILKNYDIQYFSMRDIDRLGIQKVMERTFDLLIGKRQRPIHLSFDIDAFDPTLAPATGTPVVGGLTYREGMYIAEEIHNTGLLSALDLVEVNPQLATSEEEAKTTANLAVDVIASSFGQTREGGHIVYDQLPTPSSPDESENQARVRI
As to the kind of experiment: in vitro enzyme assay to detect the production of urea directly proportional to the activity of Arginase II. Also: in the data most compounds retested in dose-response had high values. The class given is functional. Particulars: 33.3 µM.

Test [7] addresses T3, Proteasome subunit beta (Trypanosoma cruzi) (UniProt O96673).
T3 sequence (whole entry): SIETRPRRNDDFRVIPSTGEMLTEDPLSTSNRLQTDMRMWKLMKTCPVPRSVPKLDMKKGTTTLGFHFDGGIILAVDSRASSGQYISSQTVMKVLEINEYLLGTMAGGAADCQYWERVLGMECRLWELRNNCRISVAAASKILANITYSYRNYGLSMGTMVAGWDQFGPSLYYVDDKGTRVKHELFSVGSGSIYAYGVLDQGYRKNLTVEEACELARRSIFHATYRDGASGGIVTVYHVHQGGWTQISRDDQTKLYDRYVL
Description: Trypanosoma cruzi proteasome chymotrypsin-like activity (TcProtChymo) assay. Also: in the data most compounds retested in dose-response had high values. The class given is functional. Particulars: 9.37 µM.

The species named for test [8] is Homo sapiens. Description: To identify inhibition of the IFN signalling (Jak-Stat) pathway via expression of an eGFP reporter gene under the control of an IFN-stimulated response element (ISRE) containing MxA promoter. The class given is functional. The conditions noted are these: 30 µM. (Reporter assays use an easily measured gene product as a stand-in for the process of interest.)

Test [9] concerns the target T4, Tyrosyl-tRNA synthetase, putative (Trypanosoma cruzi (strain CL Brener)) (UniProt Q4DSP6).
T4 sequence (whole entry): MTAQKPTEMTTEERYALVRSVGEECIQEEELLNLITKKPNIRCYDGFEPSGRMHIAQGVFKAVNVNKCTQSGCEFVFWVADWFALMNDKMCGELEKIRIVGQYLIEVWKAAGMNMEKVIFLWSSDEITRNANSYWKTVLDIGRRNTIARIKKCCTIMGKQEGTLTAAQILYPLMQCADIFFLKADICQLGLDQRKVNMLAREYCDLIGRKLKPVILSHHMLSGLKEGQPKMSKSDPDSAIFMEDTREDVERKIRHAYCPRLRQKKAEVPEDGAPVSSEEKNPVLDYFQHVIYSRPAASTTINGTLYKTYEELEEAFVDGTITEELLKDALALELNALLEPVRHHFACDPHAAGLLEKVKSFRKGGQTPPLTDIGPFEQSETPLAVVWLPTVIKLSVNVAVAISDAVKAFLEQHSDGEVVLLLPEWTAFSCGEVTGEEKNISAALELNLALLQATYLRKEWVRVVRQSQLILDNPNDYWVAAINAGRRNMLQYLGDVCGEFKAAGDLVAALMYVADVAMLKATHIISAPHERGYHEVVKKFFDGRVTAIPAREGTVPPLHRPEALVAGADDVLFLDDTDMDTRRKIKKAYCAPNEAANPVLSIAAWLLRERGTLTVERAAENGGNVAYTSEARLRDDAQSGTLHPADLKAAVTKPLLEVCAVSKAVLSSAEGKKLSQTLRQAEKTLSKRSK
As to the kind of experiment: Trypanosoma cruzi tyrosyl tRNA synthetase (TcYRS) _High Tyrosine SOP. Also: in the data most compounds retested in dose-response had high values. The conditions noted are these: 30 µM. The class given is functional.

In test [10] the target is T4, Tyrosyl-tRNA synthetase, putative (Trypanosoma cruzi (strain CL Brener)). As to the kind of experiment: Trypanosoma cruzi tyrosyl tRNA synthetase (TcYRS) SOP. The class given is functional. Particulars: 30 µM.
In test [11] the target is Chromo domain-containing protein 1 (Saccharomyces cerevisiae (strain ATCC 204508 / S288c) (Baker's yeast)) (UniProt P32657). Description: ScCHD-1 Enzyme Inhibition Assay. Also: in the data most compounds retested in dose-response had high values. The class given is functional. Particulars: 30 µM.
Sequence of Chromo domain-containing protein 1 (Saccharomyces cerevisiae (strain ATCC 204508 / S288c) (Baker's yeast)) (P32657 whole entry, the tested form may be a part): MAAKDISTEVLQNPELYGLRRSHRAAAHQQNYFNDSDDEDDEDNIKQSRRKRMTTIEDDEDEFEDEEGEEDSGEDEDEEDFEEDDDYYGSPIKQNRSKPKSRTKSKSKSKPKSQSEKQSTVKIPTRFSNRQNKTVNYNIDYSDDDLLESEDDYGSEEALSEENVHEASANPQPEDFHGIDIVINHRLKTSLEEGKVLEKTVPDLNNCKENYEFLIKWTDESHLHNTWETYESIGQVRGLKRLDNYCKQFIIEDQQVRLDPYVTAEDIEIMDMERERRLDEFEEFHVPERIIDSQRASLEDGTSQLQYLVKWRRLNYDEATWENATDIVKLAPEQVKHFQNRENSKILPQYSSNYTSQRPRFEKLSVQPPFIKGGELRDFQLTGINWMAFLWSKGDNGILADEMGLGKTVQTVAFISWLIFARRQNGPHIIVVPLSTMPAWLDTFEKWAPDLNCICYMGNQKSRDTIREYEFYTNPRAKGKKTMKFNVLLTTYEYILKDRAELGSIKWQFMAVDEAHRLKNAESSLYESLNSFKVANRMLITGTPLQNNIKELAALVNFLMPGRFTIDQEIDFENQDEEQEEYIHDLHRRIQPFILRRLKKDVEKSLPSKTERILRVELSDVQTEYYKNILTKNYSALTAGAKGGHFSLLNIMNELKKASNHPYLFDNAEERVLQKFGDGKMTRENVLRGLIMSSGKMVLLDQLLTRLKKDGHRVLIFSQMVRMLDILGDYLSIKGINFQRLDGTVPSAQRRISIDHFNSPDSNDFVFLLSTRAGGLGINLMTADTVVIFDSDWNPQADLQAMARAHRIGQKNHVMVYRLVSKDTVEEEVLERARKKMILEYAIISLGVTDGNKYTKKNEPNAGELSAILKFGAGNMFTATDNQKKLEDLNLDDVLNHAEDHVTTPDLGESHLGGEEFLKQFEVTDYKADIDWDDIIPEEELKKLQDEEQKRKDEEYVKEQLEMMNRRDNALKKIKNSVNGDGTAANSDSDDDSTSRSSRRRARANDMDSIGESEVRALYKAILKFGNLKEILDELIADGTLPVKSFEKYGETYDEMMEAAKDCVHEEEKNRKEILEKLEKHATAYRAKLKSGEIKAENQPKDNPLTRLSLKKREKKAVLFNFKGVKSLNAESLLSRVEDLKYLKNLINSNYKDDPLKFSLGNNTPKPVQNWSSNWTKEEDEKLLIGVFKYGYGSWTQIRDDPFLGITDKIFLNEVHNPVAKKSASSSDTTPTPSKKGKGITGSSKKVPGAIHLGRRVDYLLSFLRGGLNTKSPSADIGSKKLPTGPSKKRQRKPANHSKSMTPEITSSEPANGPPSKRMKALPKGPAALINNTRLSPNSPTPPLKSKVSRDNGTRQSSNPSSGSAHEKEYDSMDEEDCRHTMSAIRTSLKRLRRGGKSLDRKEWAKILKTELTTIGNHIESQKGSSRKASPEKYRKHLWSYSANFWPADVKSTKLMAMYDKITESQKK

For eight compounds, Percent Effect results are on record in ChEMBL document CHEMBL3988442, “University of Dundee, Small-Polar-MMV Screening Library” (2021).

Molecules are shown by their SMILES. For some of these results: Entries with a potency or affinity are not part of this list.

Sequence of Sialic acid-binding Ig-like lectin 9 (Homo sapiens) (Q9Y336 whole entry): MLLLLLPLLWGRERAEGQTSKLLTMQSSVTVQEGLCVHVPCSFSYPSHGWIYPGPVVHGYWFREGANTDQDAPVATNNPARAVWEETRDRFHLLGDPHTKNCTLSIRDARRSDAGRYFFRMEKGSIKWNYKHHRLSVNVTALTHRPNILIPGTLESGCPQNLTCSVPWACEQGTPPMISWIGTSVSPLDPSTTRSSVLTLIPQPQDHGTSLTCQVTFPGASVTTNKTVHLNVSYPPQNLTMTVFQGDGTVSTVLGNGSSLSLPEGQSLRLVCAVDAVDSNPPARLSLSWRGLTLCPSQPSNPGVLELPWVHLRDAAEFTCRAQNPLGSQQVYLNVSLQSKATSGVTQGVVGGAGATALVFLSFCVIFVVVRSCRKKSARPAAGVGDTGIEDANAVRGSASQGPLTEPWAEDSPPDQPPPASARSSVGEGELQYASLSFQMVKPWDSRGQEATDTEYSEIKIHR
Sequence of Protein translocase subunit SecA (Escherichia coli (strain K12)) (P10408 whole entry): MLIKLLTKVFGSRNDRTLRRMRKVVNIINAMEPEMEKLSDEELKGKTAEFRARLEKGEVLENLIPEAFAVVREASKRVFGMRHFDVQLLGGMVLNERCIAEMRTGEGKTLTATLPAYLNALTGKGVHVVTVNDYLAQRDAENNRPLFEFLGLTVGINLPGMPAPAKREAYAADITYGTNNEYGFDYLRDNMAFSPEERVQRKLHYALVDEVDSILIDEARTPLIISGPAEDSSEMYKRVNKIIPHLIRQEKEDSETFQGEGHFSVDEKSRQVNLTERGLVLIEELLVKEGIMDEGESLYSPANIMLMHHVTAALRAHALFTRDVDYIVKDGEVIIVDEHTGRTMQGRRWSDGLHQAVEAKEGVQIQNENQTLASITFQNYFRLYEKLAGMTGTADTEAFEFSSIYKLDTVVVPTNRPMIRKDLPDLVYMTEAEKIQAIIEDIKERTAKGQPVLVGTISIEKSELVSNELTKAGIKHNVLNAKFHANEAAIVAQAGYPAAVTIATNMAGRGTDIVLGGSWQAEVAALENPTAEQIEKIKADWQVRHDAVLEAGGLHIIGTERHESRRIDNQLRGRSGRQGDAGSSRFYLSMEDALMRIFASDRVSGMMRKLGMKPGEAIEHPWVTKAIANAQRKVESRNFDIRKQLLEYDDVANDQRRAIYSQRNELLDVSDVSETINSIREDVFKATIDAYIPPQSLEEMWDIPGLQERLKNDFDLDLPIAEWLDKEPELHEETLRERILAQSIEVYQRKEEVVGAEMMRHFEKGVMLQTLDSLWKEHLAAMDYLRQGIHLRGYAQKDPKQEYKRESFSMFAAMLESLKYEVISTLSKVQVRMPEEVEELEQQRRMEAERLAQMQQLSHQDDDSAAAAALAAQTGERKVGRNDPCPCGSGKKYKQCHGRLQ

Take `N#Cc1ccnc(N2CCN(Cc3cccc(F)c3)CC2)c1`: the Percent Effect was -3.54% in test [1]; 18.9% in [2]; -3.8% in test [3]; 19.9% in test [4]; 4.2% in test [5]; 3.23% in test [6]. Moreover, the Percent Effect in [7] is 9.01%; in test [8], 4.37%; in test [9], 4.3%; in [10] it was 16.1%; in test [11] it was -8.71%.
For `Cc1cnn(CC(C)NCc2ccc(OCc3ccncc3)cc2)c1` (stereo not drawn), the Percent Effect in test [1] is -5.11%; in test [2] it was -1.27%; in test [3], 4.3%; in test [4] it was -6.57%; in test [5], -6.67%; in test [6] it was -3.66%. For the same compound, the Percent Effect is 9.95% in test [7]; 24.2% in test [8]; 5.21% in test [9]; 5.06% in [10]; -25.8% in [11].
Regarding `CC1CCc2nc(O)c(C(=O)NCc3cccc(F)c3)cc2C1` (stereo not drawn), the Percent Effect in test [1] is -3.85%; in test [2], -12%; in test [3], 11.6%; in test [4], 0.168%; in test [5] it was -3.54%; in test [6], -5.46%. The Percent Effect in test [7] is 4.99%; in test [8], 9.92%; in [9], -1.06%; in test [10], 0%; in test [11], -2.98%.
Regarding `Cc1cc(C)n(CC2CCCN2C(=O)c2ccc3c(c2)OCO3)n1` (stereo not drawn), the Percent Effect in test [1] was -1.47%; in test [2], 6.33%; in [3] it was 1.3%; in [4], -3.57%; in [5], 2.15%; in [6] it was -1.5%. Also, the Percent Effect in test [7] turned out to be 8.75%; in test [8], 1.15%; in test [9] it was 2.08%; in test [10], 2.53%; in [11], 0.284%.
As for `c1cncc(COCC2CN(Cc3ccco3)Cc3ccnn3C2)c1` (stereo not drawn), the Percent Effect is -3% in test [1]; 13.5% in test [2]; -6.55% in [3]; 4.29% in [4]; -0.0978% in [5]; 6.2% in test [6]. The Percent Effect was 5.06% in [7]; 9.51% in [8]; 7.53% in test [9]; 13.6% in [10]; -2.33% in test [11].
In the case of `Cc1cnn(CCNCc2ccccc2C#N)c1`, the Percent Effect was -7.98% in test [1]; 5.41% in [2]; -2.49% in test [3]; 6.11% in [4]; -5.11% in [5]; -0.554% in test [6]. Further, the Percent Effect in test [7] is 5.21%; in test [8], 14.9%; in test [9], -1.98%; in test [10] it was -1.22%; in test [11] it was 1.22%.
Turning to `Cc1ccc2c(ccn2CCC(=O)O)c1`, the Percent Effect in [1] was -4.82%; in [2], 0%; in [3] it was 0.269%; in test [4], -0.473%; in [5], 1.07%; in test [6], -0.744%. In addition, the Percent Effect was -2.83% in [7]; 11.2% in test [8]; 1.07% in [9]; 3.7% in [10]; 0.48% in test [11].
In the case of `Cc1cc(C[C@@H]2COC[C@H]2NCc2ccc(Br)s2)on1`, the Percent Effect is -7.36% in [1]; 1.35% in test [2]; 9.27% in [3]; -0.828% in [4]; -2.77% in test [5]; -7.19% in test [6]. For the same compound, the Percent Effect in test [7] is -1.72%; in test [8] it was 31.8%; in test [9] it was -2.15%; in [10], -3.9%; in test [11], -6.34%.
